The test is described as follows: chemical genetic growth profiling, strain panel (AID 1159580).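 Note: tested at 20 µM; growth read once vehicle control cultures reached saturation at 30 °C; 1 = growth at the plate median or of vehicle wells.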 Particulars: S. cerevisiae deletion strains, growth OD.
Where [1] appears, read: locus YAL040C, strain CLN3, stronger effect = lower value.
Where [2] appears, read: locus YDR150W, strain NUM1, stronger effect = lower value.
The mark [3] stands for this setting: locus YDR363W, strain ESC2, stronger effect = lower value.
Where [4] appears, read: locus YER002W, strain NOP16, stronger effect = lower value.
The mark [5] stands for this setting: locus YJR075W, strain HOC1, stronger effect = lower value.
Setting [6] is: locus YMR307W, strain GAS1, stronger effect = lower value.
[7] abbreviates: locus YNL175C, strain NOP13, stronger effect = lower value.
The mark [8] stands for this setting: locus YNL197C, strain WHI3, stronger effect = lower value.
[9] abbreviates: locus YNL224C, strain SQS1, stronger effect = lower value.
Setting [10] is: locus YOR083W, strain WHI5 (second series), stronger effect = lower value.
Setting [11] is: locus YCL061C, strain MRC1 (second series), stronger effect = lower value.
The mark [12] stands for this setting: locus YGR078C, strain PAC10, stronger effect = lower value.
Where [13] appears, read: locus YPL055C, strain LGE1, stronger effect = lower value.

Each structure is given as a SMILES string. About 2,000 (36%) of roughly 5,500 compounds were called active. Roughly 18% stayed inconclusive and do not appear here. Some of the results follow. A number with no mark means an inactive call. Cut-off read from the data, not from the text of the source: active = normalized growth mostly below about 0.91 (no sharp cut-off); inconclusive = no clear call, values can overlap the other calls; inactive = mostly above about 0.92.

With `Nc1ncnc2c1ncn2C1CCCC1`, the normalized growth under setting [1] is 1.01; the normalized growth under setting [2] was 1; the normalized growth under setting [3] is 1.02; the normalized growth under setting [4] is 1.01; the normalized growth (locus YGR229C, strain SMI1, stronger effect = lower value) was 1.02; the normalized growth under setting [5] is 1.04. In addition, the normalized growth runs as follows: under setting [6], 1.01; (locus YNL128W, strain TEP1, stronger effect = lower value) 1.03; under setting [7], 1.01; under setting [8], 1.01; under setting [9], 1.03; under setting [10], 1.01. Besides, where the note is “locus YPL241C, strain CIN2, stronger effect = lower value”, the normalized growth was 1.01.

`Nc1ncnc2c1c(-c1ccc(Oc3ccccc3)cc1)cn2C1CCCC1`: the normalized growth under setting [1] is 0.94; the normalized growth under setting [11] is 1.01; the normalized growth under setting [3] is 1.02; the normalized growth under setting [4] is 1.02; the normalized growth under setting [12] is 0.934; the normalized growth under setting [5] is 1.02. Besides, the normalized growth under setting [7] was 1.01; the normalized growth under setting [8] was 1.1; the normalized growth under setting [9] is 0.952; the normalized growth under setting [10] was 0.838 (active); the normalized growth under setting [13] was 0.989.

As for `C[C@@H]1O[C@@H](O[C@H]2C[C@@H](O)[C@]3(CO)[C@@H]4C(CC[C@]3(O)C2)[C@@]2(O)CC[C@H](C3COC(=O)C3)[C@@]2(C)C[C@H]4O)[C@H](O)[C@H](O)[C@H]1O` (some centres not stated), the normalized growth is, setting by setting: under setting [1], 0.998; under setting [11], 1; under setting [2], 0.996; under setting [3], 1; under setting [4], 0.996; under setting [12], 1.01. Besides, the normalized growth reads like this: under setting [6], 1.01; under setting [7], 0.98; under setting [8], 1; under setting [9], 0.974; (locus YNL322C, strain KRE1, stronger effect = lower value) 1.01; under setting [10], 1.05. Also, the normalized growth under setting [13] was 1.01.

For the origin of these results see PubChem BioAssay AID1159580 (chemical genetic matrix, 2015).
